Among the data in the supplement of paper PMC6555819 are PBM binding z-score values, retold here.

The assay has as its system VDR:RXRa (NR concentration 270 nM, RXRa partner concentration 90 nM). In words: PBM binding z-score (relative to random genomic background probes); higher = stronger binding; sequences stand for … in GC…GCGATTGACAGCGTAGAATGAAGG
As for the experimental part:
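Protein-binding microarray (Agilent 4x180K custom design, double-stranded 60-nt probes: 5' GC cap, 34-nt variable region, 24-nt constant primer region; full probe sequence given). Purified or IVT nuclear receptor:RXRα heterodimers (3:1 NR:RXRα, mostly 270:90 nM) or homodimers were incubated for 1 h in PBS with 2% milk and no ligand, then detected with Alexa488 antibodies. Fluorescence from o1-orientation probes (~5 replicates averaged) was converted to z-scores against 500 random hg19 background probes. Variable regions are seed direct-repeat (DR0–DR5) sites, all their single-nucleotide variants and half-site ablations.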
In the case of TCATATAGGTAATACAGGTCAAAGTCGGCATCTA, the PBM binding z-score is 4.07.

CTCGAAAAGTCGGTTGAGGTGAGTATACGGATAA: the PBM binding z-score is -0.065.

The sequence GCTTGTAGATCAAGGCTAAGAAAGACTAAGCTAA returned a PBM binding z-score of -0.679.

ATAGAAAGGTCGACGAGGTGAGTATACACCGTTT showed a PBM binding z-score of 5.01.

In the case of ATATGTAGGTTATCCGGTCATTCAGTTTGCGCAT, the PBM binding z-score was found to be 2.65.

As to CCTACTGGACCACGAAAGGTCATTGATTCAGTGA, the PBM binding z-score came out at 4.17.

ATGGAAAGGTCGACGAGGTGAGTATACACCGTTT registered a PBM binding z-score of 5.25.

In turn, TTACCAAGATGAAAGGTCGTTGATGCACGCCTTG had a PBM binding z-score of 1.69.

On to CTCGAAAGGTCGTGCTCAGGTGAGCATACCAAAC, for which the PBM binding z-score was determined as 3.27.

Turning to GCCGACAGGTGAAACGCAGGTAACTCAGGGTGGC, the PBM binding z-score was -0.543.

ATCTATAGGTAACCAAGTTCAGTGAATGCCGAAC returned a PBM binding z-score of 5.03.

In turn, TCTATTATTTGAAGGGCAACCGACGAGTCCGTTT registered a PBM binding z-score of 1.55.

With ACAGACAGGTGAGTGAAGGTTACTCAGCTGGACG, the PBM binding z-score worked out at 0.088.

In the case of CGAACGAGGGCATGAGTTGATTGCAAATGCCGAT, the PBM binding z-score stood at 1.66.

ATCTCCAGGTAACAAGTTCAGTGAAAGAGAGGAC displayed a PBM binding z-score of 2.42.

TGAATGAGGTTATAAGATCAGAGAACGTTGCAAA yielded a PBM binding z-score of 0.965.

Sequence GTACCAAGGTGAATAGGTCGTAGATGAGTAGGCG had a PBM binding z-score of 0.667.

As to CAAACTAGGTCACAGAGGTCAAAGTGCGTGCGTA, the PBM binding z-score worked out at 8.02.

In turn, CCTCGTAGGACAGAAGGTCAGAGCTGTCCGCTTT had a PBM binding z-score of 1.13.

Sequence CCTCTTAGTTGACCATAAGGGCAACCGAAGCTCG gave a PBM binding z-score of 0.969.

CAAACTAGGTCAAGAGGTCAAAGTGCGCTTCCCG returned a PBM binding z-score of 6.26.

TCTTGTGGATCAACAGGAGGTTAAGAAAGATCGA came in with a PBM binding z-score of 0.329.

In turn, ATCTCTAGGTAAGACTCAGTTCAGTGAAGAACGC displayed a PBM binding z-score of 0.833.

On to CCTATTAGTTGACCATAATGGCAACCGAAGCTCG, for which the PBM binding z-score came to 0.509.

AGTCAAAGTTCAGGACGAGGTAACGGAAAGCACG displayed a PBM binding z-score of 2.86.

Consider CGTCCACGGTCAATGCTAGGTCAGTGAAAGCATT, for which the PBM binding z-score is 0.36.

For the sequence TCATATAGGTAATACAGGTGAAAGTCGGCATCTA, the PBM binding z-score amounted to 1.31.

For TCTTGTAGATCAATAGAGGTTAAGAGAGTGCGCT, the PBM binding z-score was 2.79.

CGTCCAAGGCCAATGCTAGGTCAGTGAAAGCATT displayed a PBM binding z-score of 0.034.

As for CGAACTAGGTCATTGACAGGAAAGTGAATAGTAA, the PBM binding z-score amounted to 1.73.

For the sequence TCTCGGAGAACACGAAGGTCAGAGCTTTCCAGAG, the PBM binding z-score came out at 0.885.

Sequence CCTAACGGGTCACTGACAGGTTATAGCATTTGGA displayed a PBM binding z-score of 3.21.

Consider CCAGACAGGTGATAAGGTAACTCAGCCTCGATTA, for which the PBM binding z-score was -0.000379.

In turn, CGACCAAGGTCAATGCTAGGTCAGTGAAAGCATT displayed a PBM binding z-score of 4.69.

ATACCAATGTGATCGTGAGGTCGTTGATACTAAC yielded a PBM binding z-score of 1.62.

CCTAGTTGGTAAAGGTCACACACGCTATAGGTAC showed a PBM binding z-score of 4.9.

As for GGAACGAGGGCAAGTTGATAACAGAGTTTGATGG, the PBM binding z-score is 0.906.

TTACCAAGGTGAAGTTCGTTGATCCCTCTGTAGA came in with a PBM binding z-score of 1.49.

As to CTTCCAAGGTCATAGGAGGTCAGTGAAGACAGAT, the PBM binding z-score amounted to 6.66.

For the sequence CGTCCAAGGTCATAGGAGGTGAGTGAAGACAGAT, the PBM binding z-score came to 4.7.
